Assay outcomes (PubChem)
HT1080 IDH1KD tx: HT-1080 IDH1 knockdown cell toxicity (counter line) | HT-1080 IDH1 knockdown viability, ATP luminescence, 48 h | Potency, µM (highest dose often 46.1 µM), for inactives: top-dose activity, negative = toxicity, usual class: cytotoxic | 2% of 360,000 active | AID 686971;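 also: potency is read from the fitted curve at half-maximal effect; 0% = DMSO wells and -100% = cell-free medium wells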
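After a 2 h attachment period, IDH1KD HT-1080 cells took pin-transferred compound for 48 h at 37 °C; ATP-based luminescence after 10 min room-temperature reagent incubation reported viability.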
IL-1B inflam inh: blocks inflammasome-driven IL-1 beta release; AID 743279; 4.7% of 360,000 active; THP-1 LPS/ATP IL-1B secretion, AlphaLISA, 16 h; active compounds read low; activity change, % at 57.5 µM; in the data active = activity change below about -50%; inconclusive = mostly about -30% to -49%
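THP-1 cells pretreated 1 hr with compounds (up to 57.5 uM final), then stimulated with LPS (250 ng/mL final) plus ATP (1.25 mM final); secreted IL-1B measured by AlphaLISA after 16 hr, decreased signal indicating inhibition.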
DT40 TDP1 CPT: growth inhibition of DT40 Tdp1-/-;hTDP1 cells with camptothecin (screen for TDP1 inhibitors) | chicken DT40 Tdp1-/-;hTDP1 cells + 20 nM CPT, ATP luminescence, 48 h | 12% of 420,000 active | Potency, µM (series often up to 46.2 µM), for the others: at the highest dose activity change, negative = growth inhibition, most hits filed as inhibitors; also: potency is read from the fitted curve at half-maximal effect; nearly all actives have a fitted effect of over 55% in size
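Chicken DT40 Tdp1-/- cells complemented with human TDP1, 400 cells/well, exposed to compounds plus 20 nM camptothecin for at least 48 h at 37 C; viability read as ATP content by CellTiter-Glo luminescence.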
DT40 TDP1 no CPT: qHTS for Inhibitors of human tyrosyl-DNA phosphodiesterase 1 (TDP1): qHTS in cells in absence of CPT; DT40 Tdp1-/- hTDP1 cells, no CPT, ATP luminescence, 48 h; 15% of 420,000 active; Potency, µM (doses to about 46.2 µM), for inactives: top-dose activity change, negative = growth inhibition, actives largely listed as inhibitors; also: potency is read from the fitted curve at half-maximal effect; nearly all actives have a fitted effect of over 55% in size
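Growth of hTDP1-complemented DT40 Tdp1-knockout cells is measured by ATP luminescence after at least 48 hr compound exposure at 37 °C, with DMSO substituting for the 20 nM CPT used in the parallel screen.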
HT1080-NT tox: kills 2HG-producing HT-1080-NT fibrosarcoma cells; HT-1080-NT fibrosarcoma viability, CellTiter-Glo ATP luminescence, 48 h; AID 686970; 1.6% of 360,000 active; Potency, µM (series often up to 46.1 µM), inactives show at the top dose activity, negative = less viability, hits mostly cytotoxic;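 also: NT is the 2HG producing partner of a matched IDH1 knockdown line; potency is read from the fitted curve at half-maximal effect; 0% = DMSO-treated cells and -100% = media-only wells without cells; nearly all actives have a fitted effect of over 55% in size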
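750 cells/well, RPMI + 5% FBS; 2 h settle, compound pin-transfer, 48 h at 37 degrees C. CellTiter-Glo 10 min RT, luminescence. Normalized to DMSO and media-only wells.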
* = called active by the depositor; ? = inconclusive; / = no result shown; [ ] = dose if it differs, or a comment. Hits are enriched below; roughly 19% of the tested compounds scored in any of these assays. Unless noted, calls follow the shape of the dose curve; as a rule, active = well fitted curve in the direction sought with a large enough effect; inconclusive = small, poorly fitted or top-dose-only effect, or another doubt; inactive = no such curve, though single readings can be large; an effect the other way counts as inactive or inconclusive. Unless noted, % is scaled to controls: 0 for no effect and ±100 for the full control effect.

SMILES	HT1080 IDH1KD tx	IL-1B inflam inh	DT40 TDP1 CPT	DT40 TDP1 no CPT	HT1080-NT tox
CC(C)[C@@H](C(=O)N1CCN(Cc2ccc3c(c2)OCO3)CC1)n1nnc2ccccc2c1=O	-7.9%	0.0	20.6µM*	13µM*	1.2%
CN(C(=O)c1ccc(NC(=O)Cc2cccc(NC(=O)C3CCCN(C(=O)C4CC4)C3)c2)cc1)C1CC1 (stereo unspecified)	1.0%	12.6	-1.6%	-29.2%	0.2%
Nc1c(C(=O)N/N=C/c2ccc(Cl)cc2)cnn1-c1ccccc1	?	-1.9	-7.3%	-8.5%	-29.8%
CCc1ccc2c(c1)/C(=N/OC)C(=O)N2	12.9%	-7.7	?	20.6µM*	3.0%
N#CN=CN1CC=C(c2ccc(Cl)cc2)CC1	5.8%	-28.5	3.1%	-2.8%	3.1%
Cc1cccc(NC(=O)CN2C(=O)COc3ccc(S(=O)(=O)N4CCC(C)CC4)cc32)c1C	/	/	-28.6%	?	/
Cc1csc(NC(=O)CSc2ncnc3ccccc23)n1	-14.8%	-88.7*	?	?	-8.3%
Cc1ccc(OCCC(=O)OCC(=O)Nc2ccccc2)cc1	0.2%	-6.6	?	-19.0%	0.7%
O=C(Nc1ccc(N2CCOCC2)cc1)c1ccc(S(=O)(=O)NCc2ccco2)cc1	-5.3%	11.2	19.2%	0.3%	-12.5%
CN(C)CCNC(=O)C1(C)Cc2c(-c3cccc(C(F)(F)F)c3)ccnc2O1 (stereo unspecified)	?	0.0	-73.2%	6.51µM*	?
COc1cccc(N2C(=O)C(CC(=O)Nc3cccc(F)c3)N(C3CCCC3)C2=O)c1 (stereo unspecified)	/	/	-22.1%	-1.8%	/
CCOC(=O)c1ccc(Nc2ncnc3ccc(C)cc23)cc1	-27.5%	7.8	-20.8%	?	-26.4%
CC(C(=O)Nc1ccccc1-c1ccccc1)N1CCCCC1 (stereo unspecified)	4.1%	25.2	-5.1%	?	4.0%
O=C1C(=O)c2cccnc2-c2ncccc21	0.581µM*	-107.8*	0.0326µM*	0.0052µM*	1.03µM*
Cc1cc2cc(CNC(=O)c3ccc(Br)o3)ccc2n1C	-3.8%	22.5	25.9µM*	-26.7%	12.0%
CCOc1ccc(/C=N/NC(=O)NC23CC4CC(CC(C4)C2)C3)cc1O	-22.1%	-15.8	?	?	-15.0%
COc1cc(OC)c(NC(=O)C2CCCN(c3ncnc4c3nc3n4CCCCC3)C2)cc1Cl (stereo unspecified)	/	/	?	14.6µM*	/
COc1ccc(C(CNC(=O)c2cc3ccccc3cc2O)N2CCOCC2)cc1 (stereo unspecified)	-12.0%	-7.0	?	?	-21.6%
CCCN(Cc1cc2cc(C)ccc2[nH]c1=O)C(=O)c1cccc(Cl)c1	/	/	?	23.1µM*	/
c1ccc2c(c1)[nH]c1c(N3CCSCC3)ncnc12	-29.5%	-8.3	?	18.4µM*	-20.8%
CCOC(=O)N1CCc2c(sc3c2c(=O)n(CCc2ccccc2)c(=O)n3CC(=O)Nc2ccccc2C)C1	/	/	8.2µM*	8.2µM*	/
COc1ccc(C(C)C)cc1S(=O)(=O)Nc1cccnc1	2.7%	-28.0	?	8.6%	?
COc1ccc2c(c1OC)C(=O)N1C2SC[C@H]1C(=O)NC1CCCC1 (stereo partly specified)	0.7%	39.1	?	-2.1%	-6.6%
COC(=O)C(C(=O)OC)c1ccccc1NC(=O)OCc1ccccc1	?	6.8	?	?	-27.6%
COC(=O)c1ccccc1NC1c2ccccc2C(=O)N1c1cccnc1 (stereo unspecified)	-2.7%	-11.7	14.6µM*	?	-6.5%
SMILES	HT1080 IDH1KD tx	IL-1B inflam inh	DT40 TDP1 CPT	DT40 TDP1 no CPT	HT1080-NT tox
CCCCN(Cc1ccco1)S(=O)(=O)c1csc(C(N)=O)c1	-4.6%	-7.1	?	?	-4.4%
COc1cccc(Cc2nc3cccnc3n2C2CCN(C(=O)c3n[nH]c4c3CCCC4)CC2)c1	/	/	3.5%[9.04 µM]	-18.2%	/
O=c1[nH]c(=O)c2ncn(C3OC(CO)C(O)C3O)c2[nH]1 (stereo unspecified)	/	/	1.8%	-5.4%	/
CC1=NN(c2ccc(Cl)cc2)C(=O)C1C(c1cccc(O)c1)c1c(C)[nH]n(-c2ccc(Cl)cc2)c1=O (stereo unspecified)	?	0.0	?	?	16.4µM*
CN(C(=O)COC(=O)COc1ccccc1F)C1CCS(=O)(=O)C1 (stereo unspecified)	4.9%	14.0	8.7%	-4.1%	10.1%
CC(C)N(CCO)Cc1nc(N2CCOCC2)c2cc(Cl)ccc2n1	/	/	?	20.6µM*	/
Cc1ccc(NS(=O)(=O)c2ccc(OCC(=O)NCc3ccco3)cc2)cc1	-2.9%[9.24 µM]	-19.6	18.4µM*	?	-6.8%
COc1ccc(OC)c(N=Nc2c(O)c3ccccc3[nH]c2=O)c1	?	11.4	14.6µM*	18.4µM*	-28.9%
CC1=C(CC(=O)O)c2cc(F)ccc2/C1=C/c1ccc(S(C)=O)cc1 (stereo unspecified)	-8.4%	-15.4	13.2%	-1.0%	-2.9%
Cc1cccc(Nc2ncnc3ccc(Br)cc23)c1	-20.4%	-50.8*	?	?	-12.1%
CC(=O)Oc1ccc(Oc2ccc(-c3noc(C)n3)cc2)cc1	-29.4%	0.0	20.6µM*	11.6µM*	-3.0%
CCOC(=O)c1ccc(NC(=O)c2c(Cl)cc(C)nc2C)cc1	-9.1%	?	3.26µM*	5.17µM*	-6.9%
Fc1cc(F)nc(NCc2ccccc2)n1	0.0%	13.8	13.1%	14.0%	0.0%
O=c1[nH][nH]c2c1[C@H](c1ccc(Cl)cc1)O[C@H](C1CCCCC1)C2	-0.7%	12.9	-22.7%	-24.0%	13.5%
O=C(O)c1ccc(CNC(=O)c2ccc3c(c2)C(=O)N(Cc2cccnc2)C3=O)cc1	-13.7%	?	-4.8%	18.6%	-6.3%
Cc1c(Br)c([N+](=O)[O-])nn1CCCC(=O)Nc1sc2c(c1C#N)CCC2	-7.5%	-10.9	14.6µM*	16.4µM*	-14.6%
O=C(NCc1ccccc1Cl)C1CCCN(S(=O)(=O)c2cccc3nonc23)C1 (stereo unspecified)	-12.2%	16.1	8.5%	-27.1%	-10.3%
CSc1ccc(CCNC(=O)CCCn2nc(C)c3sc4ccccc4c3c2=O)cc1	/	/	14.6µM*	?	/
Cc1ccc(S(=O)(=O)C[C@@H]2OC3CCCCC3N2S(=O)(=O)c2ccc(C)cc2)cc1 (stereo partly specified)	6.8%	-6.6	?	?	13.3%
CCN(CC)c1ccc(-c2n[nH]c(=S)n2-c2ccccc2)cc1	20.6µM*	23.4	18.4µM*	23.1µM*	?
